In all, about 33,000 sequences were measured (“E-score (-0.5 to 0.5)”: median about -0.054, highest 2% from about 0.39 on). The sample holds the highest values, similar sequences and a random draw of the others, so the mix is not that of the screen.
Molecular target: Ylr278c (UniProt Q05854)
Assay: PBM E-score (8-mer binding enrichment) (E-score (-0.5 to 0.5)); higher = stronger / more preferred TF binding
Conditions: protein concentration: 200 nM; construct: GST-DNA-binding domain
Experimental: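 Universal 'all 10-mer' protein binding microarrays (Agilent AMADID 015681) probed with GST-tagged S. cerevisiae TFs (full-length or DBD) made by in vitro transcription/translation (PURExpress), about 100-200 nM. Bound TF was detected with fluorescent anti-GST. Each ungapped 8-mer (which stands for itself and its reverse complement) is scored by the PBM enrichment score (E-score), a modified Wilcoxon-Mann-Whitney statistic from -0.5 to +0.5, computed with the Universal PBM Analysis Suite. Scale: above 0.35 generally sequence-specific binding.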

UniProt Q05854, sequence (Q05854 whole entry): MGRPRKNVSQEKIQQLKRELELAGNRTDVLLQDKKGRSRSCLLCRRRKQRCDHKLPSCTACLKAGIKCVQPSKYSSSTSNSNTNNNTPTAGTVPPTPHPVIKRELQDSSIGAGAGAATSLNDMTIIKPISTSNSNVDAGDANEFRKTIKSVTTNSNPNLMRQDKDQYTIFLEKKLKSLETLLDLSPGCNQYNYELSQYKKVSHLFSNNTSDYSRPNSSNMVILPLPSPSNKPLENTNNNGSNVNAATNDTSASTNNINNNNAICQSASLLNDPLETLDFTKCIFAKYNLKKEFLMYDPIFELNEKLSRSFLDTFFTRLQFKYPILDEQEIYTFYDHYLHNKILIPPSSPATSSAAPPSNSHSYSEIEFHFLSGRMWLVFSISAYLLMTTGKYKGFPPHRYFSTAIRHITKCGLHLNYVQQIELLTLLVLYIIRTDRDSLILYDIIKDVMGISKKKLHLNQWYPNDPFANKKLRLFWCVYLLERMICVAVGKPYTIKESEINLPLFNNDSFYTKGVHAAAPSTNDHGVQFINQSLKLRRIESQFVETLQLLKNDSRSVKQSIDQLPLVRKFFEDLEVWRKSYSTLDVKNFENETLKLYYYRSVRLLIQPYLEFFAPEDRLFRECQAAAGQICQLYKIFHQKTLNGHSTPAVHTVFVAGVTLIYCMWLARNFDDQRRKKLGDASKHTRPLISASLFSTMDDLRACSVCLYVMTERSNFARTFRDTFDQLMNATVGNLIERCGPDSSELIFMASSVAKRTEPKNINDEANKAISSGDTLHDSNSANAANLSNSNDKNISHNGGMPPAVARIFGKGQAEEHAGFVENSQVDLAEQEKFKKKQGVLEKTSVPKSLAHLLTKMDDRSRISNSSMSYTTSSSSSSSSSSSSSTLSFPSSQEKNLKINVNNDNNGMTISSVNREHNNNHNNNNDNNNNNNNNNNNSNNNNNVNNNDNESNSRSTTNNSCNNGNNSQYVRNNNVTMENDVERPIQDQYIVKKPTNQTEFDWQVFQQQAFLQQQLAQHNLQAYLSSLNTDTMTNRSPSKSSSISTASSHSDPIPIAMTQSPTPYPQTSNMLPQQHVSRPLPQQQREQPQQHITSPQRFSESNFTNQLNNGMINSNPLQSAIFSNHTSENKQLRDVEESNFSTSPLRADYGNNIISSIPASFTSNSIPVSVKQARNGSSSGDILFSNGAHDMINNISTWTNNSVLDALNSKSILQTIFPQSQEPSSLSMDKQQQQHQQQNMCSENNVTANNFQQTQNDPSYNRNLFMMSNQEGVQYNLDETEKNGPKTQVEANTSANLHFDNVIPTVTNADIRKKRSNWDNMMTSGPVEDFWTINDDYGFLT

Sequence | PBM E-score
CAGAGGAG | -0.243
ATGGTCAC | -0.0597
AAATGGTT | -0.0331
AGAAGACC | 0.0375
GGGAGTGA | 0.0441
ATCAGGAA | -0.0943
CGGGAATA | 0.374
CGACCGAA | 0.148
GGGCGTTA | -0.101
TCCGAGAA | 0.421
AAAGCCGG | 0.391
CGGAAATA | 0.451
GTTCCGGA | 0.45
CTGACTTC | 0.088
GAGCATTA | -0.111
CTCCGTAC | 0.358
CAAAGCGG | 0.175
AATTCCCT | -0.103
CACCGGTC | 0.183
CAACTCTC | -0.0583
CTCTTTTC | -0.0672
CTCGGATA | 0.215
AGTCGGAG | 0.41
CTTCCGTA | 0.215
GCCGCGAA | 0.233
CGGACCCG | 0.394

Sequence | PBM E-score
ACGGCGGC | 0.167
ACTACTTA | -0.0798
AGTCTCCG | 0.434
GCCGGGAA | 0.329
CACTCGGA | 0.329
GCCGGTAA | 0.341
AAGGAGAC | -0.214
AATCCGAT | 0.421
ATCTGTGG | -0.141
AGTCGGAT | 0.282
CACTCCCA | -0.106
ACGCAGAA | -0.0444
CGGACGCC | 0.366
ACGGCGCC | 0.184
CCCGGCCG | 0.354
CTCTTGGC | -0.239
ACTAGCGA | -0.0813
CGGTCCGA | 0.455
CGCCGGGC | 0.378
AACGGAAT | 0.379
GGGAGACC | -0.0886
GGGAGGAC | 0.0177
GAACCGTA | -0.0428
CAGTCGGA | 0.357
CGGGCCCG | 0.398
ATCCGTGG | 0.299

Sequence | PBM E-score
CCCCGGAG | 0.48
CGACCGGA | 0.409
ATTAACCG | 0.322
GAGTCGGA | 0.387
TCTCCGCA | 0.407
ACGCCGAC | 0.343
AAACCCCC | -0.0651
CGTTTAAC | -0.174
GAATTGCC | 0.182
CAACTGCC | -0.00091
ACCACGGA | 0.341
GGGAATAC | 0.176
GAGCAAAC | 0.0239
GGCCGATA | 0.3
CATCCCGA | 0.262
AAGTCGAG | -0.374
CGGAGCTC | 0.441
TAGAGGAA | -0.211
CGGCCTTC | 0.394
GGTCTTAC | -0.0198
CCGAGAAG | 0.226
GAACGATC | 0.041
CCACTGAG | -0.208
CCGTCGTA | 0.0447
ATTCGGAC | 0.392
CTAGCGGC | 0.0333

Sequence | PBM E-score
CGTATTTA | 0.0653
AGTCCGAC | 0.431
CGGCCGAC | 0.309
AGCCCATG | -0.131
GACTCCAA | -0.221
CGGACTCA | 0.384
CCGCGCCG | 0.4
GGTCTCTA | -0.21
CAGTGCGG | 0.257
AAAAGATC | -0.0655
GCGGAACA | 0.344
AAGATTCT | -0.242
AGCCCGAC | 0.152
AAACGACC | -0.0492
CCGGAAGA | 0.421
AGGAACTA | -0.0554
ACTCCGAC | 0.481
ACTCCAGA | -0.112
ACACGGAT | 0.199
GCGGCGAA | 0.378
AGGTCCAG | -0.113
GCATTGGA | 0.0238
ATATGATA | 0.0821

From the supplement of paper PMC3334620
